Assay results taken from PubChem BioAssay (Tox21).
Several values for one entry are separate records, joined by “and”; a condition that tells them apart may be missing. Equal values may be shown once. Results filed as inconclusive are left out. Entries that show only a call come without a potency. More than one record can exist for a structure, and the calls need not agree. Activity calls are given as the source filed them. Unless noted, calls follow the shape of the dose curve; as a rule, active = well fitted curve in the direction sought with a large enough effect in the repeat runs; inconclusive = weak or mixed curves; inactive = no such curve, though single readings can be large; an effect the other way counts as inactive or inconclusive.

Legend:
[1] = qHTS assay to identify small molecule agonists of the sonic hedgehog signaling (Shh) pathway (AID 1259368; calls by dose curve;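 also: NIH/3T3-derived 3T3Gli1-Luc cells carrying a stable Gli1-driven firefly luciferase reporter; series mostly up to about 92 µM; nearly all actives have a fitted effect of over 15% in size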)
Outline: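 3T3Gli1-Luc (NIH/3T3 clone, stable Gli1-Luc); 4 hr pre-incubation, then cpd in DMSO 24 hr, 37 C/5% CO2; luciferase reagent 30 min RT; luminescence.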

[2] = qHTS assay to identify small molecule antagonists of the sonic hedgehog signaling (Shh) pathway (AID 1259369; calls by dose curve; also: nearly all actives have a fitted effect of over 45% in size; also: potency is read from the fitted curve at half-maximal effect)
Outline: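 3T3Gli1-Luc, conditioned-medium-stimulated, 24hr cpd, 37C/5% CO2; Gli1-driven firefly Luc luminescence after 30min RT with luciferase reagent. Cells plated 4hr before cpd.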

[3] = qHTS assay to identify small molecule agonists of the androgen receptor (AR) signaling pathway in the presence of an antagonist - cell viability counter screen (AID 1259379); also: nearly all actives have a fitted effect of over 25% in size; also: potency is read from the fitted curve at half-maximal effect
Outline: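 Cells: MDA-kb2 (MMTV-luc, AR and GR elements), 3,000/well, 5 hr settle. Added: nilutamide 3.0uM final, then compounds (15 conc.). Incubation: 16 hr, 37C, no CO2. Read-out: CellTiter-Fluor, 1 hr, fluorescence.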

[4] = qHTS assay to identify small molecule agonists of the estrogen receptor beta (ER-beta) signaling pathway - cell viability counter screen (AID 1259380); also: nearly all actives have a fitted effect of over 30% in size; also: potency is read from the fitted curve at half-maximal effect
Outline: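 HEK293T ER-beta-UAS-bla; 2% CS-FBS; 6 hr pre-plate, 16 hr cpd at 37C/5% CO2; LiveBLAzer read first, then CellTiter-Glo 30 min RT, luminescence.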

[5] = qHTS assay to identify small molecule antagonists of the estrogen receptor beta (ER-beta) signaling pathway - cell viability counter screen (AID 1259382); also: nearly all actives have a fitted effect of over 55% in size; also: potency is read from the fitted curve at half-maximal effect
Outline: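 Cells: ER-beta-UAS-bla HEK293T, 2,000/well, 2% CS-FBS, 6 hr settle. Cpd + E2 (1nM final), 16 hr, 37C/5% CO2. Bla FRET substrate 2 hr RT, then CellTiter-Glo 30 min RT, luminescence.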

[6] = qHTS assay to identify small molecule agonists or antagonists of the thyroid stimulating hormone receptor (TSHR) signaling pathway - wild type cell line counter screen (AID 1259384; calls by dose curve)
Outline: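 Counter screen in untransfected Hek293: compounds (15-point titration, triplicate) plus phosphodiesterase inhibitor Ro20-1724 added after 18 h plating; 30 min RT. Intracellular cAMP via competitive d2/cryptate immunoassay, 1 h incubation.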

[7] = qHTS assay to identify small molecule agonists of the estrogen receptor alpha (ER-alpha) signaling pathway in the presence of an antagonist - cell viability counter screen (AID 1259386);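 also: cells exposed to compounds for 22 h at 37 °C before the viability read; nearly all actives have a fitted effect of over 30% in size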; also: potency is read from the fitted curve at half-maximal effect
Outline: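 VM7Luc4E2, stripped-serum pre-culture 5 d; 24hr plating; +ICI-182,780 10.0nM final; cpds 15 conc, 22hr, 37C/5% CO2; CellTiter-Fluor added at 21hr, fluorescence 1hr later.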

[8] = biological target: Progesterone receptor (Homo sapiens) (UniProt P06401); assay: qHTS assay to identify small molecule agonists of the progesterone receptor (PR) signaling pathway (AID 1346784; calls by dose curve; also: nearly all actives have a fitted effect of over 30% in size)
Sequence of Progesterone receptor (Homo sapiens) (P06401 whole entry, looked up): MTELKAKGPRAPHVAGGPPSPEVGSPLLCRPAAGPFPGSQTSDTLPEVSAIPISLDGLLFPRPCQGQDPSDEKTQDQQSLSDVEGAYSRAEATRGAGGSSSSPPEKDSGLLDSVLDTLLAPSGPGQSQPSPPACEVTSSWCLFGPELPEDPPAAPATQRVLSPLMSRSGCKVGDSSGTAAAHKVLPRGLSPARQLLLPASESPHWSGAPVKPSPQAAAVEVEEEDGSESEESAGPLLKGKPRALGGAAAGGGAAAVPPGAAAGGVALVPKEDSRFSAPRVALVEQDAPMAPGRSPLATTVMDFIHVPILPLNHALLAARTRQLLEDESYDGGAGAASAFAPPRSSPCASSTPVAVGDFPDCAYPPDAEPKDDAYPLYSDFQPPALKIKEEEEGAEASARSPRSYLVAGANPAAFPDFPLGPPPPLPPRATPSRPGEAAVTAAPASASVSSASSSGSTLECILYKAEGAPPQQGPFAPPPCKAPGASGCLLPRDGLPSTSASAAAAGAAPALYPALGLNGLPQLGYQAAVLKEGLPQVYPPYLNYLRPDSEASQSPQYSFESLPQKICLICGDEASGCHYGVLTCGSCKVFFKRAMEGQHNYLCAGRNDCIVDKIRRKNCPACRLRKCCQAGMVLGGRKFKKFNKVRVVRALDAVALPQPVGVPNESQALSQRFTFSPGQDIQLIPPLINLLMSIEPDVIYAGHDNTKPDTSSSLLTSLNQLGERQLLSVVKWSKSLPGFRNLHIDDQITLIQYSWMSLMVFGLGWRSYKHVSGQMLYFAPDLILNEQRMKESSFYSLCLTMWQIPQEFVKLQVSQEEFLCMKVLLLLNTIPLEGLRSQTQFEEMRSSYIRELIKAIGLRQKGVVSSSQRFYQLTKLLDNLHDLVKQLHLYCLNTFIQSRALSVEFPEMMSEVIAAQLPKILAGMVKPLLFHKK
Outline: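 Using charcoal-stripped serum (2%) to limit endogenous steroids, PR-UAS-bla HEK 293T cells received compounds for 16 hr at 37C after 6 hr plating; beta-lactamase FRET fluorescence was recorded following 2 hr substrate loading at room temperature.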

[9] = biological target: Progesterone receptor (Homo sapiens) (UniProt P06401); assay: qHTS assay to identify small molecule antagonists of the progesterone receptor (PR) signaling pathway (AID 1346795; active = well fitted inhibition curve with a large enough effect in the signal ratio in the repeat runs, not every such curve was filed as active; the % refers to the signal ratio)
Outline: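 Inhibition of R5020-induced (1 nM final) beta-lactamase reporter signal in PR-UAS-bla HEK293T cells was scored by FRET fluorescence after overnight (16 hr) compound treatment.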

[10] = qHTS assay to identify small molecule antagonists of the progesterone receptor (PR) signaling pathway - cell viability counter screen (AID 1346798); also: nearly all actives have a fitted effect of over 50% in size; also: potency is read from the fitted curve at half-maximal effect
Outline: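 ATP content as viability readout: CellTiter-Glo luminescence, 30 min room temperature, in PR-UAS-bla HEK293T cells after 16 hr compound/R5020 treatment at 37C and 5% CO2.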

[11] = qHTS assay to identify small molecule agonists of the progesterone receptor (PR) signaling pathway - cell viability counter screen (AID 1346799; calls by dose curve; also: nearly all actives have a fitted effect of over 45% in size; also: potency is read from the fitted curve at half-maximal effect)
Outline: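 Cytotoxicity in PR-bla HEK293T cells: 16 h compound, 37C; CellTiter-Glo added post-FRET read; luminescence after 30 min RT.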

[12] = qHTS assay to identify small molecule antagonists of the TGF-beta/Smad signaling pathway - cell viability counter screen (AID 1346824); also: nearly all actives have a fitted effect of over 50% in size; also: potency is read from the fitted curve at half-maximal effect
Outline: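 Cytotoxicity counter-screen run in the same wells as the beta-lactamase Smad reporter read: CellTiter-Glo luminescence after 30 min at room temperature. HEK 293T SBE-bla cells had 5 hr compound exposure at 37 C with TGF-beta1 (0.25 ng/mL stock).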

[13] = qHTS assay to identify small molecule agonists of the TGF-beta/Smad signaling pathway - cell viability counter screen (AID 1346829); also: nearly all actives have a fitted effect of over 45% in size; also: potency is read from the fitted curve at half-maximal effect
Outline: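 After overnight seating at 37 C and 5% CO2, reporter cells got compounds for 5 hr and FRET substrate for 2 hr; cell viability then came from CellTiter-Glo luminescence.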

[14] = qHTS assay to identify small molecule agonists of the TGF-beta/Smad signaling pathway (AID 1346859; active = well fitted activation curve with a large enough effect in the signal ratio in the repeat runs, not every such curve was filed as active; the % refers to the signal ratio; also: series mostly up to about 77 µM)
Outline: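 Stable Smad binding element-beta-lactamase HEK 293T cells; 5 hr compound exposure at 37 C under 5% CO2; 2 hr room-temperature substrate step; fluorescence excited at 405 nm, collected at 460 nm and 530 nm.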

[15] = biological target: Thyrotropin-releasing hormone receptor (Homo sapiens) (UniProt P34981); assay: qHTS assay to identify small molecule antagonists of the thyrotropin-releasing hormone receptor (TRHR) signaling pathway (AID 1346877; active = well fitted inhibition curve with a large enough effect in the repeat runs, not every such curve was filed as active; also: series mostly up to about 51 µM)
Sequence of Thyrotropin-releasing hormone receptor (Homo sapiens) (P34981 whole entry, looked up): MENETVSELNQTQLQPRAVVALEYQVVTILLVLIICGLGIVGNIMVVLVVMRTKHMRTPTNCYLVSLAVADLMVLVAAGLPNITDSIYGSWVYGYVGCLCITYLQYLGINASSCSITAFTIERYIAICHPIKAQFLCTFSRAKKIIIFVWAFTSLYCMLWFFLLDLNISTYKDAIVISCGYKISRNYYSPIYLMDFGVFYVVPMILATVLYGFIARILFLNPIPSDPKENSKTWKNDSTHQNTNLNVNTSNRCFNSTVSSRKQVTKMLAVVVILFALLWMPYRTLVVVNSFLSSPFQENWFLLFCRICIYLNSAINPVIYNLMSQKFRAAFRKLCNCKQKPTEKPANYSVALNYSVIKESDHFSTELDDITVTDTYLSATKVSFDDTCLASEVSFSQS
Outline: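 Intracellular calcium fluorescence, read kinetically every second over 3 min, reports TRH-evoked signalling in HEK293 cells carrying TRHR. Test compounds were added 5 min ahead of a 1 nM TRH challenge.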

[16] = biological target: Androgen receptor (Homo sapiens) (UniProt P10275); assay: qHTS assay to identify small molecule agonists of the androgen receptor (AR) signaling pathway in the presence of an antagonist (AID 1259381; calls by dose curve; also: nearly all actives have a fitted effect of over 15% in size)
Sequence of Androgen receptor (Homo sapiens) (P10275 whole entry, looked up): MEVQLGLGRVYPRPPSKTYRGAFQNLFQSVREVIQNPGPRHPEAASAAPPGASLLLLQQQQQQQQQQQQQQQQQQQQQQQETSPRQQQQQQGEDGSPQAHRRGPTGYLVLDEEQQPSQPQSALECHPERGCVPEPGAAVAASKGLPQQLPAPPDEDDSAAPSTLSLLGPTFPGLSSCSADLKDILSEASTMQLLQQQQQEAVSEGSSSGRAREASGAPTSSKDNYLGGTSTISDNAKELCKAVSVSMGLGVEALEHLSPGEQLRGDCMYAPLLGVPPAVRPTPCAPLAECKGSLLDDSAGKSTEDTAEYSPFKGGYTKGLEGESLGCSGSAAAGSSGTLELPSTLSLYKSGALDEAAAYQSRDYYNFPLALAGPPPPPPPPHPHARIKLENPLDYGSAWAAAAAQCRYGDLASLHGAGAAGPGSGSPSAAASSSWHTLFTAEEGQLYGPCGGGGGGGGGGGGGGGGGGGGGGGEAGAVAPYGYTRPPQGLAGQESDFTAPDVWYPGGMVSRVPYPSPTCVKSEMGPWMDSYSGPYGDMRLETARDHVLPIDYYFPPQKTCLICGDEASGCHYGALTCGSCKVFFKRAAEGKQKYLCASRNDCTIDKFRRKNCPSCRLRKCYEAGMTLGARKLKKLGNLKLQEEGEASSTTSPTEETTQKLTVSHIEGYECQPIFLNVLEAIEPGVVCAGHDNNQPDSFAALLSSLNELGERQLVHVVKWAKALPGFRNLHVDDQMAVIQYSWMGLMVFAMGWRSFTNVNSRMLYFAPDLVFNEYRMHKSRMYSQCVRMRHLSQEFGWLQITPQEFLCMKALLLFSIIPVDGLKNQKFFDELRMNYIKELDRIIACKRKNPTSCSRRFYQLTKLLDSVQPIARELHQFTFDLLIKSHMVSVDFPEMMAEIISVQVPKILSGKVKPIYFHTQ
Outline: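 MDA-kb2 cells, 3,000/well, rested 5hr at 37C/0% CO2 → nilutamide 3.0uM final or buffer → compounds, 15 conc. → 16hr at 37C → ONE-Glo, 30min RT → luminescence.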

[17] = biological target: Estrogen receptor (Homo sapiens) (UniProt P03372); assay: qHTS assay to identify small molecule agonists of the estrogen receptor alpha (ER-alpha) signaling pathway in the presence of an antagonist (AID 1259383; calls by dose curve; also: top concentration of the series differs between compounds; nearly all actives have a fitted effect of over 15% in size)
Sequence of Estrogen receptor (Homo sapiens) (P03372 whole entry, looked up): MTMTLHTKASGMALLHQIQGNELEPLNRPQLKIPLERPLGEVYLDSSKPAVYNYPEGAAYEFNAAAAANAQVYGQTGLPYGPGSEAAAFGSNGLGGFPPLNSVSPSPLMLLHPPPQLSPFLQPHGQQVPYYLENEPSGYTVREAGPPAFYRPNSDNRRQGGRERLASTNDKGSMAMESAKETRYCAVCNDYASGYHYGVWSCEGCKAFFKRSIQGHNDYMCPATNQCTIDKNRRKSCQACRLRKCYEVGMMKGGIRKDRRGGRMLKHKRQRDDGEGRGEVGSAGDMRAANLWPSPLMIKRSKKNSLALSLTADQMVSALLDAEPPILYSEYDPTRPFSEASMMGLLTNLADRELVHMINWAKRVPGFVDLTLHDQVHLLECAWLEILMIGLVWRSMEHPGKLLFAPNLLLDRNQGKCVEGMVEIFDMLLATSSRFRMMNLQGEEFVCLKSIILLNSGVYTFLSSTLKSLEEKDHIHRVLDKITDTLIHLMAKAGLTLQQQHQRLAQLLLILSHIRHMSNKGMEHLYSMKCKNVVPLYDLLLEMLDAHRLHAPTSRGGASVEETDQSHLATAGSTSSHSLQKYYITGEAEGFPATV
Outline: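 VM7Luc4E2, endog. ER-alpha + 4×ERE-luc; charcoal-stripped FBS, phenol red-free, 5 d; 24hr plating; +10.0nM ICI-182,780 (final); cpds 15 conc, 22hr, 37C/5% CO2; ONE-Glo luminescence.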

[18] = biological target: Thyrotropin receptor (Homo sapiens) (UniProt P16473); assay: qHTS assay to identify small molecule antagonists of the thyroid stimulating hormone receptor (TSHR) signaling pathway (AID 1259385; calls by dose curve; also: nearly all actives have a fitted effect of over 20% in size)
Sequence of Thyrotropin receptor (Homo sapiens) (P16473 whole entry, looked up): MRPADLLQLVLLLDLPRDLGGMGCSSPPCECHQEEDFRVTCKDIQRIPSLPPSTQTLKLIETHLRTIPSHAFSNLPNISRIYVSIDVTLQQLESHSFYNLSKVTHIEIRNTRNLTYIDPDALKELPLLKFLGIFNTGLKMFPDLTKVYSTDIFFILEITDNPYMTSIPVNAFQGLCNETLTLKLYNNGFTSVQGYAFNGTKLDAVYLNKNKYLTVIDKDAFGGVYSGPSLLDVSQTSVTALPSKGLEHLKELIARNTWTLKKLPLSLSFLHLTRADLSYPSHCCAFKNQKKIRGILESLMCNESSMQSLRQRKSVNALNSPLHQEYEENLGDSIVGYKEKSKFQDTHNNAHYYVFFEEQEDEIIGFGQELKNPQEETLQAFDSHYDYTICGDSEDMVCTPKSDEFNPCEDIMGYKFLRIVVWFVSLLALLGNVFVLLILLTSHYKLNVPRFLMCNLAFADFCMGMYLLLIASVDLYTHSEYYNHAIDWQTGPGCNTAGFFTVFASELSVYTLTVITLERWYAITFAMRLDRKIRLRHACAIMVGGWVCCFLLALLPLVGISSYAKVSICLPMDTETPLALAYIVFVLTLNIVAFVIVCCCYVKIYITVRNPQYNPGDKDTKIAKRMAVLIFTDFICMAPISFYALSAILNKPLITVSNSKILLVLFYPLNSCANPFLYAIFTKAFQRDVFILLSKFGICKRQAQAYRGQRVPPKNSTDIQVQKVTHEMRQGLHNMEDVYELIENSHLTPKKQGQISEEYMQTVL
Outline: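 Antagonist mode: compound-treated TSHR-expressing HEK293 cells were stimulated with 1.5 ng/mL TSH (final) in presence of Ro20-1724 for 30 min at RT. HTRF cAMP detection after 1 h; each compound tested at 15 concentrations, triplicate.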

[19] = biological target: Estrogen receptor beta (Homo sapiens) (UniProt Q92731); assay: qHTS assay to identify small molecule antagonists of the estrogen receptor beta (ER-beta) signaling pathway (AID 1259378; active = well fitted inhibition curve with a large enough effect in the signal ratio in the repeat runs, not every such curve was filed as active; the % refers to the signal ratio)
Sequence of Estrogen receptor beta (Homo sapiens) (Q92731 whole entry, looked up): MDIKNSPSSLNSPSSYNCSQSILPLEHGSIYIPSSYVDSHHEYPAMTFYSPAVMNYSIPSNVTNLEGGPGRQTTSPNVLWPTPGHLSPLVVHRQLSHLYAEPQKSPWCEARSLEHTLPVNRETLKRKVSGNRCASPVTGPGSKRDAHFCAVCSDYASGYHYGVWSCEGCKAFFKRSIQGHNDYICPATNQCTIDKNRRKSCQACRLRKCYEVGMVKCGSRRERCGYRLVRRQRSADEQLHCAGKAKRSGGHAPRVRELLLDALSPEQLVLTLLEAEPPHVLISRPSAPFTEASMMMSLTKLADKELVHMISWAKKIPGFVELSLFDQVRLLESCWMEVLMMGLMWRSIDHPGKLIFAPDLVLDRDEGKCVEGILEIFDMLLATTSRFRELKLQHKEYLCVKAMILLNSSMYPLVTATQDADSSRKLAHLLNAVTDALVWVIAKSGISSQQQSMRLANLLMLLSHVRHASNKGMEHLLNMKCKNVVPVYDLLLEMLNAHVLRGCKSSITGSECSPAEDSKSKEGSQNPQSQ
Outline: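 Antagonist mode: compounds added to beta-lactamase reporter HEK293T ER-beta-UAS cells stimulated with E2 (1nM final), 16 hr at 37C. LiveBLAzer B/G FRET substrate, 2 hours room temperature, fluorescence read-out.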

| Compound | outcome [1] | Potency [2] | Potency [3] | Potency [4] | Potency [5] | Potency [6] | Potency [7] | Potency [8] | Potency [9] | Potency [10] | Potency [11] | Potency [12] | Potency [13] | outcome [14] | Potency [15] | Potency [16] | Potency [17] | Potency [18] | Potency [19] |
| --- | --- | --- | --- | --- | --- | --- | --- | --- | --- | --- | --- | --- | --- | --- | --- | --- | --- | --- | --- |
| O=C1NS(=O)(=O)c2ccccc21 | inactive | inactive | inactive | inactive | inactive | inactive | inactive | inactive | inactive | inactive | inactive | inactive | inactive | inactive | inactive |  |  |  |  |
| O=C1O[C@H]([C@@H](O)CO)C(O)=C1O | inactive | inactive | inactive | inactive | inactive | inactive | inactive | inactive | inactive | inactive | inactive | inactive | inactive | inactive |  |  |  |  |  |
| CC(O)(P(=O)(O)O)P(=O)(O)O | inactive | inactive | inactive | inactive | inactive | inactive | inactive |  |  | inactive | inactive | inactive | inactive | inactive | inactive |  |  |  |  |
| COc1cccc(O)c1O | inactive | 8.97 µM (active) |  | 56.6 µM (active) | inactive |  |  | inactive | inactive | inactive | inactive | inactive | inactive | inactive | inactive | inactive | inactive |  |  |
| Cn1c(=O)c2c(ncn2C)n(C)c1=O | inactive | 17.4 µM (active) and inactive | 55.1 µM (active) and inactive | inactive | inactive |  | 61.9 µM (active) and inactive | inactive | inactive | inactive | inactive | inactive | inactive | inactive |  |  |  |  |  |
| Cc1cc(C)nc(NS(=O)(=O)c2ccc(N)cc2)n1 | inactive | inactive | inactive | inactive | inactive | inactive | inactive | inactive | inactive | inactive | inactive | inactive | inactive | inactive | inactive |  |  | inactive |  |
| C[C@](N)(Cc1ccc(O)c(O)c1)C(=O)O | inactive | inactive | inactive | inactive | inactive |  | inactive and 54.3 µM (active) | inactive | inactive | inactive | inactive | inactive | inactive | inactive | inactive |  |  |  |  |
| Nc1ccc([N+](=O)[O-])cc1O | inactive |  | 30.6 µM (active) |  | inactive |  | 27.3 µM (active) |  |  |  |  |  | inactive | inactive |  |  |  |  |  |
| Oc1ccccc1 | inactive | inactive | inactive | inactive | inactive | inactive | inactive |  |  | inactive | inactive | inactive | inactive | inactive |  |  |  |  |  |
| CCCCNC(=O)NS(=O)(=O)c1ccc(C)cc1 | inactive | inactive | inactive | inactive | inactive |  | inactive | inactive | inactive | inactive | inactive | inactive | inactive | inactive | inactive |  |  |  |  |
| C1=CC2C3C=CC(C3)C2C1 (configuration not stated) | inactive |  | inactive | inactive | inactive | inactive | inactive | inactive |  | inactive |  | inactive | inactive | inactive |  |  |  |  | inactive |
| COc1ccc(CN(CCN(C)C)c2ccccn2)cc1 | inactive | inactive | inactive | 50.2 µM (active) and inactive | inactive |  | inactive | inactive | inactive | inactive | 42.8 µM (active) and 28.2 µM (active) and inactive | inactive | inactive | inactive | inactive |  |  |  |  |
| CCCCCCCCCCCC[N+](C)(C)Cc1ccccc1 | inactive | 2.13 µM (active) and 419 nM (active) and 3.76 µM (active) | 23.9 µM (active) and 33.3 µM (active) and 26.6 µM (active) | 30 µM (active) and 29.7 µM (active) and 10.6 µM (active) | 26.8 µM (active) and 37.4 µM (active) and 11.9 µM (active) | inactive | 67.3 µM (active) and 74.5 µM (active) and inactive |  |  | 29.7 µM (active) and 33.5 µM (active) | 8.47 µM (active) and 8.36 µM (active) and 10.6 µM (active) | 48 µM (active) and 33.6 µM (active) and 23.9 µM (active) | 48 µM (active) and 29.9 µM (active) | inactive | inactive |  |  |  |  |
| CCCC[P+](CCCC)(CCCC)CCCC | inactive | inactive | 60.9 µM (active) and 62.3 µM (active) and 61.1 µM (active) |  | inactive | inactive | inactive | inactive | inactive | inactive | inactive | inactive | inactive |  |  |  |  |  |  |
| F[B-](F)(F)F | inactive | inactive | inactive | inactive and 62 µM (active) | inactive | inactive | inactive | inactive | inactive | inactive | inactive | inactive | inactive | inactive | inactive |  |  |  |  |
